# In the supplement of paper PMC3334620:
# In all, about 33,000 sequences were measured (“E-score (-0.5 to 0.5)”: median about -0.0034, highest 2% from about 0.25 on). Shown is part of a subset that was picked to be rich in the highest values.
# Molecular target: T1, Yap3 (UniProt P38749)
# T1 sequence: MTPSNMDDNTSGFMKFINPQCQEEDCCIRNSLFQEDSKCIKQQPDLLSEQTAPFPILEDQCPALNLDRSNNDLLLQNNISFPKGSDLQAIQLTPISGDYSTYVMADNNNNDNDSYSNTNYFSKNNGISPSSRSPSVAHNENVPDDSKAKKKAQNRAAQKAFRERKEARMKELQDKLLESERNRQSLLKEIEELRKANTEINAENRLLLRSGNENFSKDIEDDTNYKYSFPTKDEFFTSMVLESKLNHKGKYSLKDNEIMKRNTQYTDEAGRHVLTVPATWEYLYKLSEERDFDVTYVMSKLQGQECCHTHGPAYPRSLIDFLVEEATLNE
# Experiment: PBM E-score (8-mer binding enrichment) (E-score (-0.5 to 0.5)); higher = stronger / more preferred TF binding
# Conditions: protein concentration: 100 nM; construct: GST-full length
# Method: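 Universal 'all 10-mer' protein binding microarrays (Agilent AMADID 015681) probed with GST-tagged S. cerevisiae TFs (full-length or DBD) made by in vitro transcription/translation (PURExpress), about 100-200 nM. Bound TF was detected with fluorescent anti-GST. Each ungapped 8-mer (which stands for itself and its reverse complement) is scored by the PBM enrichment score (E-score), a modified Wilcoxon-Mann-Whitney statistic from -0.5 to +0.5, computed with the Universal PBM Analysis Suite. Scale: above 0.35 generally sequence-specific binding.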
row,Sequence,PBM E-score
1,ACCCGCAA,-0.239
2,GCTCTCCA,-0.215
3,ACATATTA,0.305
4,CTATTCAC,0.133
5,CATACACC,0.0314
6,AATGGCTA,0.169
7,GGGTAAAA,0.258
8,GAGGGGCC,-0.323
9,ATTACTGA,0.154
10,CGTATTAC,0.231
11,GTAAATAC,0.0284
12,CGATATTC,0.0953
13,GTCTGCAA,-0.0254
14,GATATAAA,0.21
15,ACCAGCAG,-0.186
16,CCTTTGGA,-0.218
17,ATGGTATA,0.262
18,GCCAAGAC,-0.195
19,GATGCGAA,0.057
20,ACTTTACA,0.052
21,CAACATAC,0.0807
22,ACAAAACA,0.202
23,GGAGTAAA,0.267
24,TAAATAAA,0.282
25,GAAATTCC,0.0452

row,Sequence,PBM E-score
1,ACCTCTCC,-0.165
2,TAGCAACA,0.114
3,ATTTTATC,0.235
4,CGCGAGAG,-0.0457
5,AAATATGC,0.00442
6,ACAAGGGG,-0.193
7,ATATGATG,0.171
8,ATTATATG,0.221
9,CGAGAACC,-0.00819
10,GACTAATC,0.175
11,GAAAAAAA,0.287
12,CGTAATCC,0.285
13,CTTTTACC,0.197
14,AAAGGTCT,-0.0778
15,CAAATCAA,0.267
16,GTCTAGCA,0.0493
17,CAATGATA,0.137
18,GCATGGGA,-0.197
19,CATAAAAC,0.0691
20,AGGTATGG,-0.0324
21,CAATATCA,0.167
22,TATGATAA,0.228
23,ACCTCTCT,-0.175
24,CATATTAC,0.282
25,GAAATCAA,0.0981

row,Sequence,PBM E-score
1,TCGAAGAA,-0.0713
2,AATACACA,0.131
3,CTTAGTAC,0.0262
4,AATTATAC,0.26
5,AGTGAGTA,0.271
6,AAATAAGC,0.12
7,ACAATATA,0.302
8,GACATAAC,0.22
9,ATGGCAAT,0.0617
10,AAAATTAC,0.273
11,GAATATGA,0.168
12,CATATTGA,0.0743
13,ACAGAGAT,0.0805
14,GAACAAAA,0.346
15,CAATACAA,0.187
16,ACGCGGGG,-0.0549
17,ATCTTGCA,0.151
18,AACTAATG,0.23
19,GCGGTCGA,0.0757
20,GATAGACA,0.0506
21,CGTAAATA,0.262
22,ACTTGCTA,-0.0697
23,ACTCCAAT,0.0453
24,ACCTAAAA,0.0796
25,ATTCGTTA,0.25

row,Sequence,PBM E-score
1,CTGCTCCA,-0.0981
2,CTATGGGA,-0.103
3,CATTTCAA,0.265
4,CTATATAC,0.367
5,CTTTTGTC,0.0462
6,AGAAGTCG,0.0232
7,TCTATTCA,0.222
8,AACAATAC,0.0469
9,GATAACAA,0.0894
10,AATTAATT,0.211
11,CCGAACCA,-0.116
12,ATTTAACA,0.195
13,GCAGATAA,-0.0214
14,AGAATTTC,-0.00706
15,AGTACGTG,-0.0755
16,AATATCAA,0.244
17,ACTCTACC,0.0336
18,AACTATTC,0.125
19,CAGACAAA,0.126
20,CATTACAA,0.28
21,AAGATAAA,0.286
22,ATTTCATG,-0.0106
23,ACGCGAAT,0.106
24,GAACAAAC,0.227
25,CGACAGGA,0.0296

row,Sequence,PBM E-score
1,GTCTTCGA,-0.122
2,GCCAGGCA,-0.12
3,AGGTTACA,-0.0016
4,AGTAATAC,0.113
5,ACGGAAAA,0.107
6,AAAAAATG,0.209
7,ACTAGCGC,0.0683
8,ATTACAGG,0.268
9,ACTTAGGG,-0.112
10,CATCTGGC,-0.066
11,GACATACA,0.256
12,CTTTGATC,-0.0556
13,CCATCTTA,0.00932
14,TACAGAAA,0.262
15,AGAAGATC,-0.0464
16,CACTACTG,0.0352
17,AACGATAC,0.0446
18,GTACGAAA,0.173
19,AATATGAT,0.279
20,AAGTAATA,0.158
21,CATATAAA,0.183
22,GAACTGTA,0.208
23,AACTTTTC,0.0947
24,AATTATCA,0.288
25,GAATGTAA,0.221

row,Sequence,PBM E-score
1,AATTTAAC,0.113
2,GAATATCA,0.159
3,ATACTACA,0.28
4,AAGGTGCG,-0.131
5,TATAAATA,0.301
6,ACGAAAAT,0.257
7,GGGGAGAC,-0.304
8,ACCCAAAC,0.0961
9,GCAATCCA,0.0882
10,ATAGAGGA,-0.186
11,ATTACTCC,0.143
12,CTATTACC,-0.0641
13,GAACCCTA,-0.054
14,TAAAGATA,0.254
15,AAGGGGCA,-0.105
16,ATTGAAAC,0.155
17,AATTTATC,0.325
18,CCAGTTCG,-0.114
19,CTTCACTC,0.0393
20,CATAATAG,0.189
21,ACATGGCA,-0.0266
22,CGCGCTTA,0.265
23,AAAGTATA,0.235
24,ATGACAAA,0.307
25,AATATTCA,0.223

row,Sequence,PBM E-score
1,CCTTATGA,0.113
2,TATATATA,0.304
3,CAAGAACA,-0.0451
4,AAAATACG,0.234
5,CTTTAAGA,0.0783
6,GGTGCGGA,-0.0917
7,ATATTATC,0.149
8,GTAGCGTA,0.0978
9,CATTAGTC,0.0988
10,GGCACTAA,0.107
11,GTAGAGAA,0.0971
12,CTTGGTAC,0.172
13,CTTACAAA,0.19
14,ATTTTATA,0.331
15,CACCACGG,-0.366
16,CTAGATCC,-0.0756
17,GCGCTCAA,-0.131
18,AGTCGACT,0.277
19,CATTATGC,0.0641
20,CAGCGAAG,-0.16
21,ATACCTAT,0.124
22,AATCGCGA,0.255
23,TCGGTTAA,0.168
24,GATTACGA,0.291
